D3 ag: D3 dopamine receptor (human) agonism | P35462 | D3R DiscoveRx beta-arrestin cells, luminescence, 90 min | max activation, % | 410,000 compounds, 0.58% hits | AID 652048; in the data active = max activation above about 30%; note: 0% is about no effect
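Agonist mode: compounds and dopamine controls were applied to plated cells for 90 min at 37 degrees C after an overnight attachment at 1500 cells/well. Luminescent read-out followed 30 - 60 minutes at room temperature with DiscoveRx detection reagent.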
D1 ag: agonists of human D1 dopamine receptor. P21728. HEK293 T-REx D1 cells, calcium flux, agonist mode. activation, % at 2 µM. 360,000 compounds, 1% hits; in the data active = activation above about 30%; note: 0% is about no effect
Target sequence (P21728 whole entry, looked up): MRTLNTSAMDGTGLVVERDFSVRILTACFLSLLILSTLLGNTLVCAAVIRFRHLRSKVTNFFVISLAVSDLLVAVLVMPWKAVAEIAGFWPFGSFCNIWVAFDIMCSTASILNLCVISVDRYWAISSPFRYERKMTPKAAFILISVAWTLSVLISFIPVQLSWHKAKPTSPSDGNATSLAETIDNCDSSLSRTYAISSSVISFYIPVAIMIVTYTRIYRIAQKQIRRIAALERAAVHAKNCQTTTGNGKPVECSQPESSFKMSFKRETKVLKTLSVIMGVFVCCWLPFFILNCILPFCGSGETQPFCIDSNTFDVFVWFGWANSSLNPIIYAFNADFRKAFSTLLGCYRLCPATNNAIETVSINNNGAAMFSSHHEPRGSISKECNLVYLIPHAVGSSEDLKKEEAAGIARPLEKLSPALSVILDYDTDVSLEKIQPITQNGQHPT
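Inducible HEK293 T-REx D1 cells, force-coupled to calcium signalling, were plated at 4000 cells/well with tetracycline and held overnight at 30 C. After no-wash calcium dye loading, compound-evoked calcium rise over 180 s flagged agonists.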
D1 PAM: enhances dopamine response at the human D1 receptor; P21728; 360,000 compounds, 0.036% hits; potentiation, % at 10 µM; HEK293 TREx D1 cells, calcium flux, dopamine EC20 potentiation; in the data active = potentiation above about 30%; note: 0% is about no effect
D3 antag: blocks the human D3 dopamine receptor. AID 652054. 360,000 compounds, 2.5% hits. P35462. D3R cells, DiscoveRx beta-arrestin luminescence, antagonist mode; active compounds read low. max response, negative = inhibition, %; in the data active = max response below about -50%; inconclusive = no clear call, values can overlap the other calls; note: % is set by controls: 0 for no effect and ±100 for the full control effect
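Cells plated overnight at 1500 cells/well, then exposed to library compounds with dopamine controls for 90 minutes at 37 degrees C. DiscoveRx reagent added for 30–60 minutes at room temperature; luminescence read, quantitative HTS format.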
D1 antagonist: blocks dopamine activation of the human D1 receptor | P21728 | HEK293 TREx D1 cells, calcium flux, dopamine EC80; active compounds read low | activity change, negative = inhibition, % at 10 µM | 360,000 compounds, 3.2% hits; in the data active = activity change below about -30%; note: % is set by controls: 0 for no effect and ±100 for the full control effect
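Cells carrying a force-coupled, tetracycline-inducible human D1 receptor report calcium flux. Each well gets a 10 s baseline, compound with 180 s monitoring, then an EC80 dopamine stimulus with a second 180 s kinetic read.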
Active calls of the source: *; ? = inconclusive; . = no result shown; ! = not confirmed by another sample. This is a sample that favours compounds with a hit; in the whole collection about 6% have one here.

SMILES | D3 ag | D1 ag | D1 PAM | D3 antag | D1 antagonist
CCNC(=O)/C(C#N)=C/c1c(N2CCN(c3ccccc3)CC2)nc2c(C)cccn2c1=O | -26 | 0 | -3 | -69* | 6
CCC1=Nc2cc(C(=O)NCCN3CCOCC3)ccc2Sc2ccc(C)cc21 | 1 | 2 | -4 | -7 | 24
CC(C)(C)c1ccc(C(=O)Nc2ccc(O)c3c(=O)cc(-c4ccccc4Cl)oc23)cc1 | 119* | 2 | -7 | 33 | -13
CCC(c1nc2ccccc2[nH]1)n1c(-c2ccnc(Cl)c2)nc2ccccc21 (configuration not stated) | -11 | . | . | -75* | .
COc1ccc(CCNC(=O)c2nc(-c3ccc(Cl)cc3)n3c2CCCCC3)c(OC)c1 | -2 | 6 | -2 | . | 13
Cc1ccc(S(=O)(=O)N2CCOCC2)cc1NC(=O)COC(=O)c1cccnc1Cl | 11 | 4 | -6 | -2 | -64*
O=C(Nc1cccc(Cl)c1Cl)c1ccc2c(c1)N(Cc1cccc(Cl)c1)C(=O)c1ccccc1S2=O (configuration not stated) | 4 | 5 | 7 | . | 6
O=C(/C=C/c1ccc2c(c1)OCO2)N1CCCCC1 | -3 | 2 | -2 | 0 | -30*
CC1(C)CC2(C)Nc3ccccc3N2C(=S)N1 (configuration not stated) | 2 | 4 | -3 | 4 | -3
Cc1nn(CC(=O)NCc2ccc(N(C)C)cc2)c(=O)c2nn(-c3ccccc3)c(C)c12 | -1 | 1 | -1 | . | 1
O=C(CSc1n[nH]c(-c2ccccn2)n1)Nc1ccccc1 | 0 | 2 | -8 | 4 | -11
CS(=O)(=O)N(CC(=O)N1CCN(Cc2ccccc2)CC1)c1ccccc1Br | -20 | 3 | -3 | -58* | -13
Cc1[nH]n(C(N)=S)c(=O)c1N=Nc1cccc(C(F)(F)F)c1 | 4 | -1 | -5 | -16 | -3
COC(=O)c1ccc(Oc2cc(C)nc(SC)n2)cc1 | 0 | 4 | -1 | 4 | -12
Cc1nn(CC(=O)OCC(=O)NC(C)c2ccccc2)c(C)c1[N+](=O)[O-] (configuration not stated) | -2 | 1 | 6 | -24 | -34*
CCN(CC)S(=O)(=O)c1ccc2c(c1)N(CC(=O)N1CCN(c3cccc(C)c3C)CC1)C(=O)CO2 | 10 | 4 | -2 | . | 2
Oc1[nH]c2ccccc2c1N=Nc1ccccc1F | -5 | 39* | -6 | -22 | -2
COc1cc(C(=O)Nc2nc3c(s2)Cc2c(Br)ccc(OC)c2-3)cc(OC)c1OC | 19 | 3 | -3 | . | 2
Cc1cc2c(s1)c1cnn(Cc3ccc(C(=O)O)cc3)c(=O)c1n2C | . | 7 | 5 | . | -5
C=CCn1c(SCC(=O)N2CCCCCC2)nc2ccccc2c1=O | 8 | 1 | -4 | 7 | -32*
CCOc1ccc(CCNC(=O)c2cn(C)c3ccc(S(=O)(=O)N4CCCCCC4)cc3c2=O)cc1OCC | 7 | 0 | 1 | . | 6
COc1cccc(NC(=O)COC(=O)c2c(F)cccc2Cl)c1 | 1 | 4 | 1 | -62* | -8
CCOc1ccc(NC(=O)CN2C(=O)CC(C)Sc3ccccc32)cc1 (configuration not stated) | 6 | 1 | 3 | . | -7
CCc1nn(CC(=O)NCCCN(C)Cc2ccccc2)c(=O)c2cc3sc(C)cc3n12 | -7 | 3 | 3 | -24 | -37*
Cc1cc(C)cc(NC(=O)C(=O)NC(C)c2ccccc2)c1 (configuration not stated) | -6 | -1 | 1 | . | -5
SMILES | D3 ag | D1 ag | D1 PAM | D3 antag | D1 antagonist
Cc1c(C)n(Cc2ccccc2)c2ccc(C(=O)NCc3ccco3)cc12 | -14 | 7 | -8 | . | -70*
Cc1cccc(NCc2cccc3ccccc23)n1 | -3 | 1 | -3 | 1 | -91*
CCOc1ccc(C2NC(=O)Cc3cc(OC)c(OC)cc32)cc1 (configuration not stated) | 10 | 2 | -2 | 55 | 18
CCOc1ccc(C2OC(=O)Cc3cc(OC)c(OC)cc32)cc1 (configuration not stated) | 8 | 4 | -4 | -13 | -31*
COc1ccc(CCNC(=O)c2cccs2)cc1OC | 4 | 1 | -4 | -5 | 5
COc1ccc(NC(=O)/C(C#N)=C\c2ccc(N3CCOCC3)o2)cc1 | 9 | 213* | 0 | 1 | -20
COc1cccc(CCNC(=O)c2cnc3sc(N4CCOCC4)nn3c2=O)c1 | -7 | 2 | -6 | . | 3
O=C1NC(=S)S/C1=C/c1ccc(OC(=O)c2ccco2)cc1 | 4 | 11 | -7 | -6 | -30*
Cc1ccc(NC(=O)Nc2cn(CC(C)C)c(=O)c3ccccc23)cc1N(C)C | -6 | 2 | -2 | . | -14
COc1ccc(-c2noc(COc3ccc(C)c(C)c3)n2)cc1OC | 9 | 9 | -5 | 6 | -45*
Cc1ccc(-n2c(O)c(/C=N/n3cnnc3)c3ccccc3c2=O)cc1 | 7 | 2 | 0 | -109*! | 10
Cc1ccc2c(c1)sc1nc(-c3cc4cc(Cl)ccc4oc3=O)cn12 | 11 | 3 | -2 | . | 1
Cc1ccc2cccc(OCC(=O)Nc3ccc4c(c3)OCO4)c2n1 | 4 | 2 | 1 | -2 | 15
CC(C)(C)n1nnnc1C(c1ccccc1)N1CCN(c2ccccc2)CC1 (configuration not stated) | -7 | . | . | 0 | .
CC[C@]12c3[nH]c4cc(-c5ccco5)ccc4c3CCN1C(=O)[C@@H](CC(=O)NCCCOC)C[C@@H]2C(=O)N1CCN(C(=O)c2ccco2)CC1 | 43* | . | . | 0 | .
CCCCNC(=O)CO/N=C(\C)c1cc2ccccc2o1 | 5 | 3 | 2 | 7 | -28
Cc1ccc(C(=O)CC2(O)C(=O)N(Cc3ccccc3)c3ccccc32)c(C)c1 (configuration not stated) | 3 | 58* | 12 | . | -15
Cc1ccc(CCNC(=O)c2cc3sccc3n2Cc2ccc(F)cc2)cc1 | -19 | 10 | -4 | . | -24
O=C(NCCCN1CCOCC1)c1ccc2nc(Cc3ccccc3F)oc2c1 | 5 | 2 | -3 | 31 | -1
CCc1ccc(CNC(=O)c2ccc3c(c2)c(C)c(C)n3Cc2ccccc2)cc1 | -9 | 3 | -5 | . | -2
O=[S+]([O-])(c1ccc(N2CCOCC2)nc1)N1CCN([S+](=O)([O-])c2c(F)cccc2F)CC1 | . | 4 | 1 | . | -2
CSc1ccccc1C(=O)NCCOc1cccc(C)c1 | 2 | 3 | -4 | -2 | -50*
O=C(COC(=O)c1ccncc1)NC(=O)C1CCCCC1 | 9 | 4 | 2 | 23 | -36*
O=C(N/N=C/c1cc([N+](=O)[O-])cc(Br)c1O)C12CC3CCC(CC(C3)C1)C2 | -13 | 122* | 14 | -1 | -32*
